Results filed as inconclusive are left out. The source made the active and inactive calls. Unless noted, calls follow the shape of the dose curve; as a rule, active = well fitted curve in the direction sought with a large enough effect; inconclusive = small, poorly fitted or top-dose-only effect, or another doubt; inactive = no such curve, though single readings can be large; an effect the other way counts as inactive or inconclusive.
Tests used:
[1] = biological target: Lysosomal acid glucosylceramidase (Homo sapiens) (UniProt P04062); assay: Glucocerebrosidase-p2 (AID 348; in the data active = potency below about 10 µM; also: potency is read from the fitted curve at half-maximal effect); settings: purified GBA, blue fluorogenic substrate, 40 min
Sequence of Lysosomal acid glucosylceramidase (Homo sapiens) (P04062 whole entry, looked up): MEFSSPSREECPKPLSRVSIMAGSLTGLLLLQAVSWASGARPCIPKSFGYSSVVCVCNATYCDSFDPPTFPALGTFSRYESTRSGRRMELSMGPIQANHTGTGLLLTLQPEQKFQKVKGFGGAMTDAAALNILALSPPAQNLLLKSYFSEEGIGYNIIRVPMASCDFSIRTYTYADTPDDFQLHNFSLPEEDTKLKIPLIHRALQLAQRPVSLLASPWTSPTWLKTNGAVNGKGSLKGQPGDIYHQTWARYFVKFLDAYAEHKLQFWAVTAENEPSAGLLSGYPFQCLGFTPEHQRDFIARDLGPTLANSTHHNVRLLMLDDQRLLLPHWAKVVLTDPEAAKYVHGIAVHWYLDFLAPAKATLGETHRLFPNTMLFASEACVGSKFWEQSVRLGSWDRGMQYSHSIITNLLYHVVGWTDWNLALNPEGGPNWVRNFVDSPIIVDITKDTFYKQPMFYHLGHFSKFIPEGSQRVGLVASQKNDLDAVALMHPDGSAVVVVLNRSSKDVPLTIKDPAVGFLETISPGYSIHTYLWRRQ
How it was run: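 Normal human glucocerebrosidase (0.2 nM) with blue fluorogenic substrate (80 uM final) in citrate/phosphate pH 5.9 with 10mM sodium taurocholate, 0.01% tween-20; 40 min RT, NaOH/glycine stop; fluorescence Ex 365/Em 440; AC50 from a titration from 0.6 nM upwards.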

[2] = AP1 Signaling Pathway (AID 357; active = well fitted curve in either direction with a large enough effect, not every such curve was filed as active; also: % is scaled to controls: 0 for no effect and ±100 for the full control effect); settings: ME-180 AP-1-bla reporter, EGF-induced, beta-lactamase ratio, 5 h; at 7.69 µM (top of the series) unless noted
How it was run: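 Modulation of EGF-driven AP-1 transcription was assessed with a beta-lactamase reporter in ME-180 cells. Compound and EC50 EGF were co-incubated 5 hours at 37 °C before 2.5-hour CCF4 loading at room temperature and dual-emission reading.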

[3] = biological target: Cytochrome P450 1A2 (Homo sapiens) (UniProt P05177); assay: p450-cyp1a2 (AID 410; calls by dose curve; also: potency is read from the fitted curve at half-maximal effect); settings: recombinant CYP1A2, luciferin-ME demethylation, luminescence; series mostly up to 57 µM
Sequence of Cytochrome P450 1A2 (Homo sapiens) (P05177 whole entry, looked up): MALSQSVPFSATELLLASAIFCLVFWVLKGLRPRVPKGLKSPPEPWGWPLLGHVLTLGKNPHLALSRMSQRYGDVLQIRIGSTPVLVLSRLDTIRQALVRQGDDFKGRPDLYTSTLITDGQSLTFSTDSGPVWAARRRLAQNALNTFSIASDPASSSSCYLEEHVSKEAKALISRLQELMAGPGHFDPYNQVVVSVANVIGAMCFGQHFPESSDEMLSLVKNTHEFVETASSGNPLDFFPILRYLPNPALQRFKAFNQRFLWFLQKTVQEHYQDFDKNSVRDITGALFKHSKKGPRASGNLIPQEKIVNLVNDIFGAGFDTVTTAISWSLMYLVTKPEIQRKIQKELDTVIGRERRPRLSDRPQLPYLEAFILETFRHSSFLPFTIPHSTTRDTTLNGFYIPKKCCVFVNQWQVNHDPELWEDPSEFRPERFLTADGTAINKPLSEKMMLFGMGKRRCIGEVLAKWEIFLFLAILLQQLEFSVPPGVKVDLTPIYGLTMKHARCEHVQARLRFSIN
How it was run: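 Read-out is luminescence from luciferin produced by CYP1A2 demethylation of Luciferin-ME (100uM, at Km). Detection reagent stopped the 60 min NADPH-dependent reaction; signals were normalized to 57 uM furafylline.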

[4] = NFAT Signaling Pathway (AID 444; active = well fitted curve in either direction with a large enough effect, not every such curve was filed as active;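 also: carbachol stimulus at about its EC50 of 1 µM final; % is scaled to controls: 0 for no effect and ±100 for the full control effect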); settings: Jurkat NFAT-bla M1, carbachol, beta-lactamase ratio, 5 h; at 7.69 µM (top of the series) unless noted
How it was run: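 Read-out: CCF4 FRET ratio (460 nm/530 nm) after 1 h RT dye loading, used for %activity and AC50 from titration series. Cells: Jurkat NFAT-β-lactamase/M1 line, treated with compound plus 1 uM carbachol for 5 h, 37 °C.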

[5] = Stat Signaling Pathway (AID 446; active = well fitted curve in either direction with a large enough effect, not every such curve was filed as active;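 also: ME-180 cervical cancer cells given 40 pM IL-6 alongside compound; SIE-controlled beta-lactamase reporter measured as 460/530 nm FRET emission ratio; % is scaled to controls: 0 for no effect and ±100 for the full control effect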); settings: ME-180 SIE beta-lactamase reporter, IL-6 stimulated, 5 h; at 7.69 µM (top of the series) unless noted
How it was run: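 Overnight-plated ME-180 cells bearing a STAT Inducible Element beta-lactamase reporter; 5 h co-exposure to compound and 40 pM IL-6; values normalized to 300 pM IL-6 and 125 nM JAK inhibitor controls.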

[6] = biological target: Glucocorticoid receptor (Homo sapiens) (UniProt P04150); assay: GR-GFP Redistribution (AID 450;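 active = compounds whose dose series gives a full or clear partial fitted curve of increased nuclear translocation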; also: potency is read from the fitted curve at half-maximal effect); settings: U2OS GR-GFP nuclear translocation, laser cytometry, 2 h
Sequence of Glucocorticoid receptor (Homo sapiens) (P04150 whole entry, looked up, the tested form may be a part): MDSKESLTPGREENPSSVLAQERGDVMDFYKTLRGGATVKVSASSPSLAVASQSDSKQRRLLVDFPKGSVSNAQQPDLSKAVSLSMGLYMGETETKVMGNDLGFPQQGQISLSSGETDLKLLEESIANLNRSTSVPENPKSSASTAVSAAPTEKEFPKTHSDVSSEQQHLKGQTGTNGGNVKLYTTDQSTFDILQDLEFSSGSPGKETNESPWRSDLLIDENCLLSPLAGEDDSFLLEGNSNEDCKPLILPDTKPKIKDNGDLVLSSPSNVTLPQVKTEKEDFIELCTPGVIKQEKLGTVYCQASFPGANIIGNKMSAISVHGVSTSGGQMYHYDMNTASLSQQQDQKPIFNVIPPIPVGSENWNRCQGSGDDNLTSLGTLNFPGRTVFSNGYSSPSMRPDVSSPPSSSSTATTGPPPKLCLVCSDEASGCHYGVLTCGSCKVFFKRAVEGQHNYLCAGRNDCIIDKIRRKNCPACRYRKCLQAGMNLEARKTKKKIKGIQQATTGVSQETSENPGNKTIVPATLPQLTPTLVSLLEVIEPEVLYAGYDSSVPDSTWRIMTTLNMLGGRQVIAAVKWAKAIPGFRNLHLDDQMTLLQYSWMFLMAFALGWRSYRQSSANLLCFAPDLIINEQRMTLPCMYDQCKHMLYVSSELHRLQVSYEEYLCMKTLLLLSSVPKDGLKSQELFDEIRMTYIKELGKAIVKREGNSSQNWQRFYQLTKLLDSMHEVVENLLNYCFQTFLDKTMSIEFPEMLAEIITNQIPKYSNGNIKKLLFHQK

[7] = biological target: Glucocorticoid receptor (Homo sapiens) (UniProt P04150); assay: GR-EFC Redistribution (AID 451; calls by dose curve; also: potency is read from the fitted curve at half-maximal effect); settings: CHO-K1 GR-EFC translocation, beta-gal luminescence, 2 h
How it was run: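 Translocation of GR-ED fusion to nuclear EA restores b-gal, read by luminescence after 1 h room-temperature detection. Engineered CHO-K1 biosensor cells, 1,000/well, exposed 2 h at 37 C to titrations up to 46 uM final.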

[8] = biological target: Mitogen-activated protein kinase 10 (Mus musculus) (UniProt Q61831); assay: JNK3 AlphaScreen Assay (AID 530; active = well fitted curve in either direction with a large enough effect, not every such curve was filed as active;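 also: kinase came from lysate of stimulated human HepG2 cells; signal reports phosphorylation of biotinylated GST-cJun 1-79 at Ser73 with 10 µM ATP; % is scaled to controls: 0 for no effect and ±100 for the full control effect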); settings: JNK3 lysate, c-Jun phosphorylation; series mostly up to 57.1 µM
How it was run: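 Kinase buffer: 20 mM Tris-HCl pH 7.6, 10 mM MgCl2, 1 mM DTT, 0.1 mM Na3VO4, 0.01% Tween-20; ATP 10 uM. Substrate biotin-GST-cJun(1-79), enzyme from activated HepG2 lysates. Detection by Ser73 phospho-antibody AlphaScreen.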

[9] = biological target: 3',5'-cyclic-AMP phosphodiesterase 4B (Homo sapiens) (UniProt Q07343); assay: qHTS Assay for Inhibitors of PDE-IV (AID 607; active = well fitted activation curve with a large enough effect in the main read-out, with a control signal flat, not every such curve was filed as active; also: % of control where 0% means no effect); settings: HEK293 ACTOne CNG channel cells, membrane potential fluorescence; series mostly up to 22.9 µM
Sequence of 3',5'-cyclic-AMP phosphodiesterase 4B (Homo sapiens) (Q07343 whole entry, looked up): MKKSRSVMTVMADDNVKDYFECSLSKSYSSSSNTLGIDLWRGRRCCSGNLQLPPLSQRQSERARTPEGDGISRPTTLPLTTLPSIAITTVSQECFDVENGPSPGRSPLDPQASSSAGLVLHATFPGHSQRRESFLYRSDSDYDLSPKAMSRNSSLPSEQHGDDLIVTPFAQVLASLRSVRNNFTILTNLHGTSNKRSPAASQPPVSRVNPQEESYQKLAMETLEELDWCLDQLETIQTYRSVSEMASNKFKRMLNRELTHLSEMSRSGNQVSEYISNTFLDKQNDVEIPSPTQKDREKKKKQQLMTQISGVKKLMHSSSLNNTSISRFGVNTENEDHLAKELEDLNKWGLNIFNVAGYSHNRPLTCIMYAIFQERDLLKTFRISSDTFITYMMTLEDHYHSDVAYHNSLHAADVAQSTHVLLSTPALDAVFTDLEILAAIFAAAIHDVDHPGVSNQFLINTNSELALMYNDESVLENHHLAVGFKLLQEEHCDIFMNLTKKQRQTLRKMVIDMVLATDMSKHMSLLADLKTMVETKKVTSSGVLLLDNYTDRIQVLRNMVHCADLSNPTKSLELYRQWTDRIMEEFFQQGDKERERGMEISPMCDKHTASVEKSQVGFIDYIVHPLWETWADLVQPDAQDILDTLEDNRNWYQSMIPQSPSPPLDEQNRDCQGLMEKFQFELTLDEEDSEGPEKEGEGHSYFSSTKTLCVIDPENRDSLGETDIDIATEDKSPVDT
How it was run: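 Live HEK293 cells with a modified cyclic nucleotide-gated (CNG) channel report intracellular cAMP via membrane-potential dye fluorescence (ex 535/em 590 nm). Endogenous PDE-IV was targeted. Compounds were tested at up to 22.9 uM final; RO 20-1724 100 uM served as control.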

[10] = qHTS Assay for Lipid Storage Modulators (AID 1519; calls by dose curve); settings: Drosophila S3 cells, BODIPY lipid droplet/cell ratio, laser cytometry, cells loaded with oleic acid; for activity change, negative = inhibition: at 57.5 µM (top of the series)
How it was run: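 Cells seeded at 5,000 per well were treated with compounds over a concentration series and loaded with oleic acid (400 uM, as added). Lipid droplet fluorescence (488 nm excitation, 500-530 nm channel) was read by laser-scanning cytometry and normalized to 20 uM Triacsin C.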

[11] = biological target: Dual specificity protein kinase CLK4 (Homo sapiens) (UniProt Q9HAZ1); assay: qHTS Assay for Inhibitors of CDC-like Kinase 4 (ADP-FP Assay) (AID 1795); settings: Transcreener ADP fluorescence polarization; series mostly up to 50 µM;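 also: recombinant human CLK4 phosphorylating RS repeat peptide at 1 µM ATP; % is scaled to controls: 0 for no effect and ±100 for the full control effect; nearly all actives have a fitted effect of over 60% in size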
Sequence of Dual specificity protein kinase CLK4 (Homo sapiens) (Q9HAZ1 whole entry, looked up): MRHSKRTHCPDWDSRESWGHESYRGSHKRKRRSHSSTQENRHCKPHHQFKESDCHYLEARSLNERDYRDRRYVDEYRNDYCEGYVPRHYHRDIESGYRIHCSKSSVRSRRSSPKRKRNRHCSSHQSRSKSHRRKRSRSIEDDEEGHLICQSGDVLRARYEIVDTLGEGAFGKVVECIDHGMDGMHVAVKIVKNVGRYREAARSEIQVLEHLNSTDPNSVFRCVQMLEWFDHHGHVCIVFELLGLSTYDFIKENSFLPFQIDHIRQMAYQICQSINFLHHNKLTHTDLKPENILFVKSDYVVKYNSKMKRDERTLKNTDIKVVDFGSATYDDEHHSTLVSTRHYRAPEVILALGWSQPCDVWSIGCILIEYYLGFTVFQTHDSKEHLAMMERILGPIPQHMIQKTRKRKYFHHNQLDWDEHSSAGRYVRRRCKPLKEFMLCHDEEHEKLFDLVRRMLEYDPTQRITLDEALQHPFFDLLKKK
How it was run: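 Recombinant Clk4 (6.25 nM) phosphorylated 100 uM RS repeat peptide with 1 uM ATP in 25 mM Tris pH 7.5, 10 mM MgCl2, 0.5 mM EGTA, 2.5 mM DTT, 0.01% Triton X-100 for 1 h. ADP was detected by Transcreener ADP2 competitive fluorescence polarization after 30 min at room temperature.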

[12] = biological target: Ubiquitin carboxyl-terminal hydrolase 1 (Homo sapiens) (UniProt O94782); assay: Inhibitors of USP1/UAF1: Pilot qHTS (AID 504865); settings: purified USP1/UAF1, Ub-rhodamine cleavage fluorescence; series mostly up to 54.9 µM;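 also: rhodamine fluorescence freed from ubiquitin-rhodamine substrate followed over time; top concentration of the series differs between compounds; % is scaled to controls: 0 for no effect and ±100 for the full control effect; nearly all actives have a fitted effect of over 35% in size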
Sequence of Ubiquitin carboxyl-terminal hydrolase 1 (Homo sapiens) (O94782 whole entry, looked up): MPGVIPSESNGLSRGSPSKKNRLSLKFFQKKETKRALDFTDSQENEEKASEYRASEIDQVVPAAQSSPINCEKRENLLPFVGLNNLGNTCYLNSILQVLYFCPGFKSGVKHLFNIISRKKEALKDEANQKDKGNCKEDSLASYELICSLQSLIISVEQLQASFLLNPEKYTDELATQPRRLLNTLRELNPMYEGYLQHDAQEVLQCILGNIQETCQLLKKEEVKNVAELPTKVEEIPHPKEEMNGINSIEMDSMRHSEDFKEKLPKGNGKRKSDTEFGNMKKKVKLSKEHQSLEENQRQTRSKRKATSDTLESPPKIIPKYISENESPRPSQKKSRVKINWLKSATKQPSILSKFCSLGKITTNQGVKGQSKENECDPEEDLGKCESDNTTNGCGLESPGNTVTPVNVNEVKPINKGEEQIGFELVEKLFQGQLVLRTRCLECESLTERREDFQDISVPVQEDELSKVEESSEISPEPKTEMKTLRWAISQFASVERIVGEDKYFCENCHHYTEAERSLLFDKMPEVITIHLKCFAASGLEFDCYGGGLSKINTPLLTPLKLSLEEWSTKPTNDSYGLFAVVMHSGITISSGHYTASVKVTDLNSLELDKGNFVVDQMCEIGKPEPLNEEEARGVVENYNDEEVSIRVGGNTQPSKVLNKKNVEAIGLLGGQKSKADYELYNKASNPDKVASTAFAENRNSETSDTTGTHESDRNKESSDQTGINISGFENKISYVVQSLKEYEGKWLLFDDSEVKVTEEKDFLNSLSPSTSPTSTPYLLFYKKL
How it was run: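 USP1/UAF1 complex at 1 nM preincubated 15 min at room temperature with compound, then Ub-Rho substrate added at 150 nM final. Fluorescence (480/540 nm) read kinetically in 50 mM HEPES pH 7.8, 0.5 mM EDTA, 1 mM TCEP, 0.1 mg/ml BSA, 0.01% Tween-20.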

[13] = Primary qHTS for small molecule stabilizers of the endoplasmic reticulum resident proteome: Secreted ER Calcium Modulated Protein (SERCaMP) assay (AID 1508630); settings: SH-SY5Y GLuc-SERCaMP (Gaussia luciferase released on ER calcium loss) secretion, thapsigargin, luminescence; series mostly up to 38.4 µM; also: % is scaled to controls: 0 for no effect and ±100 for the full control effect
How it was run: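 The SH-SY5Y reporter protocol was run at 3 concentrations up to 38.3 uM (primary) or 11 concentrations (follow-up): 16 h compound, 100 nM thapsigargin for 4 h, then extracellular luciferase luminescence.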

[14] = biological target: Cytochrome P450 3A4 (Homo sapiens) (UniProt P08684); assay: qHTS Assay for Activators of Cytochrome P450 3A4 (AID 885); settings: recombinant CYP3A4, Luciferin-PPXE luminescence, 60 min; series mostly up to 57.1 µM; also: nearly all actives have a fitted effect of over 65% in size
Sequence of Cytochrome P450 3A4 (Homo sapiens) (P08684 whole entry, looked up): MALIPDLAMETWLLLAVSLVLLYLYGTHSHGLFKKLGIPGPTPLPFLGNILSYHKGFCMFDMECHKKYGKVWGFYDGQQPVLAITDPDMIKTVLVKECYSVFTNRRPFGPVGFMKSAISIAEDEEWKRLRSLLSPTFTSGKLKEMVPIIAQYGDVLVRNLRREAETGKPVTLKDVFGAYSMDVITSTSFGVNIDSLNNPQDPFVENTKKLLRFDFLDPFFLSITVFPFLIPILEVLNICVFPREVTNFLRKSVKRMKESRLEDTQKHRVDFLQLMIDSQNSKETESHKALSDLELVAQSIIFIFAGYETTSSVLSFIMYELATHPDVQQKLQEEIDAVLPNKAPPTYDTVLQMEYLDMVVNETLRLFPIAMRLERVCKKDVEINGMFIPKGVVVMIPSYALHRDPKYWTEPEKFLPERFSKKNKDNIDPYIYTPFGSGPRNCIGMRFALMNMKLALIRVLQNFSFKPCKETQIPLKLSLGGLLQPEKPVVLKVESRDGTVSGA
How it was run: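 Using 20nM recombinant human CYP3A4 in potassium phosphate (200mM), substrate Luciferin-PPXE at 25uM, luminescent luciferin detection followed a 60-min RT NADPH reaction; data scaled to 57 uM ketoconazole.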

[15] = biological target: Dual specificity protein kinase CLK4 (Homo sapiens) (UniProt Q9HAZ1); assay: qHTS Assay for Inhibitors of CDC-like Kinase 4 (ADP-Glo Assay) (AID 1771); settings: recombinant CLK4, ADP-Glo luminescence; series mostly up to 80 µM; also: nearly all actives have a fitted effect of over 70% in size; also: potency is read from the fitted curve at half-maximal effect
How it was run: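 In this ADP-Glo format, 1 uM ATP and 100 uM RS peptide served as substrates for 25 nM Clk4 in Mg2+/EGTA/DTT/Triton buffer; reactions ran 1 hr at room temperature before luminescent ADP quantification.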

[16] = qHTS Assay for Identification of Small Molecule Agonists for Hypoxia Response Element Signaling Pathway (AID 914; active = well fitted activation curve with a large enough effect in the signal ratio, with a control signal flat, not every such curve was filed as active; the % refers to the signal ratio; also: % of control where 0% means no effect); settings: ME-180 (cervical carcinoma) HRE-bla reporter, beta-lactamase ratio, CoCl2, 17 h; activation: stronger effect = higher value
How it was run: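 qHTS titration; ME-180 HRE-bla cells; EC50 CoCl2 co-treatment, 17 h at 37 degrees Celsius; CCF4 dye, ex 405nm, em 460nm and 530nm; %Activity from ratio; AC50.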

[17] = biological target: Cytochrome P450 2D6 (Homo sapiens) (UniProt P10635); assay: qHTS Assay for Inhibitors and Substrates of Cytochrome P450 2D6 (AID 891); settings: recombinant CYP2D6, luciferin-ME EGE luminescence; series mostly up to 57.1 µM; also: potency is read from the fitted curve at half-maximal effect; nearly all actives have a fitted effect of over 60% in size
Sequence of Cytochrome P450 2D6 (Homo sapiens) (P10635 whole entry, looked up): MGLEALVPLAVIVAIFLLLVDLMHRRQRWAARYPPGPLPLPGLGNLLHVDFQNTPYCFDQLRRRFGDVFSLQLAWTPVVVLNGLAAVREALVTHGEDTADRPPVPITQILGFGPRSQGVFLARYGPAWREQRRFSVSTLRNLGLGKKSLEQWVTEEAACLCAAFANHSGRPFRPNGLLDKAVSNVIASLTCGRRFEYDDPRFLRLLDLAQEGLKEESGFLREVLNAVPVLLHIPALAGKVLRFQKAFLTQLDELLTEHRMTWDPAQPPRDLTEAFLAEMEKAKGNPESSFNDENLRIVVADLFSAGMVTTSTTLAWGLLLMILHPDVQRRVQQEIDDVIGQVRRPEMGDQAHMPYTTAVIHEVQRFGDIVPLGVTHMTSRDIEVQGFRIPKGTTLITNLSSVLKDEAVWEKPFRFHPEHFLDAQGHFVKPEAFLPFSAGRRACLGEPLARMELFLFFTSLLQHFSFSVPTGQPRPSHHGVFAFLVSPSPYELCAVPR
How it was run: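 Luminescent read-out of luciferin formed by 5 nM human CYP2D6 demethylating 30 uM Luciferin-ME EGE (Km level) over 60 min at room temperature after NADPH regeneration addition. Data normalized to full inhibition by 1.43 uM quinidine.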

[18] = measured here: cell count channel max response
[19] = measured here: lipid channel max response

O=c1cnc2cnc(N3CCOCC3)nc2n1C1CC1
8.8%: max response [10, 19]
active: Potency [3] 6.31 µM
8.4%: max response [10, 18]
inactive: Potency [1] > 11.4 µM | activity change, negative = inhibition [2] 18.1% | activity change, negative = inhibition [4] -1.07% | activity, negative = inhibition [5] -6.14% | Potency [6] > 9.22 µM | Potency [7] > 46 µM | outcome [8] | Potency [9] | activity change, negative = inhibition [10] 1.43% | Potency [11] | Potency [12] | Potency [13]

COCCn1c(=O)c(C)nc2cnc(Oc3ccccc3)nc21
23.5%: max response [10, 18]
inactive: Potency [1] > 11.4 µM | activity change, negative = inhibition [2] -9.67% | activity, negative = inhibition [5] -12.4% | Potency [6] > 9.22 µM | outcome [8] | Potency [9] | Potency [14] | activity change, negative = inhibition [10] 4.7% | Potency [15] | Potency [11] | Potency [12] | Potency [13]
27.5%: max response [10, 19]

COCCn1c(=O)c(-c2cccc(C#N)c2)nc2cnc(OC)nc21
inactive: Potency [1] > 11.4 µM | activity change, negative = inhibition [2] -22.4% | activity, negative = inhibition [5] -9.77% | Potency [6] > 9.22 µM | Potency [7] > 46 µM | outcome [8] | Potency [9] | activation [16] -7.08% | activity change, negative = inhibition [10] 4.12% | Potency [15] | Potency [11] | Potency [12] | Potency [13]
22%: max response [10, 19]
19.6%: max response [10, 18]

CCNc1ncc2nc(-c3cc(F)cc(F)c3)c(=O)n(C[C@H]3CCCO3)c2n1
active: Potency [3] 3.16 µM | Potency [17] 0.158 µM
inactive: Potency [1] > 11.4 µM | activity change, negative = inhibition [4] 8.04% | activity, negative = inhibition [5] -1.58% | Potency [6] > 9.22 µM | Potency [7] > 46 µM | outcome [8] | Potency [9] | Potency [14] | activity change, negative = inhibition [10] 6.72% | Potency [15] | Potency [11] | Potency [12] | Potency [13]
19%: max response [10, 19]
13.4%: max response [10, 18]

Cc1nc2cnc(Nc3ccccc3)nc2n(C2CC2)c1=O
inactive: Potency [1] > 11.4 µM | activity change, negative = inhibition [2] -25.6% | activity change, negative = inhibition [4] 1.3% | activity, negative = inhibition [5] -10.8% | Potency [6] > 9.22 µM | Potency [7] > 46 µM | outcome [8] | Potency [9] | activity change, negative = inhibition [10] -15.4% | Potency [13]
-28.8%: max response [10, 19]
-13.6%: max response [10, 18]
active: Potency [3] 1 µM | Potency [15] 6.31 µM

CCNc1ncc2nc(-c3cn(C)c4ccccc34)c(=O)n(-c3ccc(OC)cc3)c2n1
23%: max response [10, 19]
20.6%: max response [10, 18]
inactive: Potency [1] > 11.4 µM | activity change, negative = inhibition [2] -24.5% | activity change, negative = inhibition [4] -8.46% | activity, negative = inhibition [5] -5.46% | Potency [6] > 9.22 µM | Potency [7] > 46 µM | outcome [8] | activation [16] -6.54% | activity change, negative = inhibition [10] 5.38% | Potency [15] | Potency [11] | Potency [12] | Potency [13]
